Data published in PubChem BioAssay (NCATS).
Inconclusive results are not listed. Activity calls are given as the source filed them. Calls come from the whole dose curve; as a rule, active = well fitted inhibition curve with a large enough effect; inconclusive = small, poorly fitted or top-dose-only effect; inactive = flat fitted curve, though single readings scatter. Peptide text beside a SMILES is read from it.

system: CP252; test: qHTS profiling for inhibitors of Plasmodium falciparum proliferation (AID 504749); note: nearly all actives have a fitted effect of over 60% in size; settings: P. falciparum in erythrocytes, SYBR Green DNA, 72 h; series mostly up to 12.8 µM
Procedure, shortened: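 Parasite proliferation within erythrocytes, 72 h exposure. Endpoint: SYBR Green I fluorescence after overnight lysis at room temperature. Controls: 0.29 uM artemisinin, DMSO.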
Potency is the fitted concentration of half-maximal effect.

Potency, inactive:
CCC(C)C(=O)OC1CCC=C2C=CC(C)C(CCC3CC(O)CC(=O)O3)[C@@H]21 (stereo not given in full)
C[C@]1(c2ccccc2)OC(C(=O)O)=CC1=O
OCC1OC([S-])[C@H](O)C(O)C1O.[Au+] (stereo not given in full)
COC(=O)N/N=C/C1=C[N+](=O)c2ccccc2[N+]1=O
CN1CC(=O)N=C1N
CNC1CC(N)[C@H](O)[C@@H](O[C@@H]2OC(CO)C3OC4(OC(C(N)CO)C(O)C(O)C4O)O[C@@H]3[C@H]2O)C1O (stereo not given in full)
CC(=O)N[C@@H]1C(O)OC(CO)C(O)C1O (stereo not given in full)
CCC(CCC(C)C1CCC2C3CC=C4CC(O)CC[C@@]4(C)C3CC[C@@]12C)C(C)C (stereo not given in full)
O=C1OC(CO)C(O)C(O)C1O (stereo not given)
CCCC(=O)O[C@]1(C(=O)CO)CCC2[C@@H]3CCC4=CC(=O)CC[C@]4(C)C3C(O)C[C@]21C (stereo not given in full)
COC(=O)C(Cc1ccccc1)NC(=O)C(N)CC(=O)O (stereo not drawn) (H-Asp-Phe-OMe; configuration not given here)
CC[C@@]12CCCN3CCc4c(n(c5ccccc45)[C@](O)(C(=O)OC)C1)C32 (stereo not given in full)
CC1(C)SC2C(N3C(=O)C(c4ccccc4)NC3(C)C)C(=O)N2C1C(=O)O (stereo not given)

Potency, active:
COC1C=CO[C@@]2(C)Oc3c(C)c(O)c4c(O)c(c(C=NN5CCN(C)CC5)c(O)c4c3C2=O)NC(=O)/C(C)=C\C=CC(C)C(O)[C@@H](C)C(O)C(C)[C@H](OC(C)=O)C1C (stereo not given in full) 3.16 µM
COc1ccc(CC(N)C(=O)NC2C(CO)OC(n3cnc4c(N(C)C)ncnc43)C2O)cc1 (stereo not given) 0.794 µM
